# Experimental data taken from the supplement of paper PMC3334620.
# The full ranking holds about 33,000 sequences; the median of “E-score (-0.5 to 0.5)” is about -0.035, and the highest 2% start at about 0.35. The sample as a whole holds a higher share of the highest values than the screen did.
# Target: T1, Pdr3 (UniProt P33200)
# T1 sequence: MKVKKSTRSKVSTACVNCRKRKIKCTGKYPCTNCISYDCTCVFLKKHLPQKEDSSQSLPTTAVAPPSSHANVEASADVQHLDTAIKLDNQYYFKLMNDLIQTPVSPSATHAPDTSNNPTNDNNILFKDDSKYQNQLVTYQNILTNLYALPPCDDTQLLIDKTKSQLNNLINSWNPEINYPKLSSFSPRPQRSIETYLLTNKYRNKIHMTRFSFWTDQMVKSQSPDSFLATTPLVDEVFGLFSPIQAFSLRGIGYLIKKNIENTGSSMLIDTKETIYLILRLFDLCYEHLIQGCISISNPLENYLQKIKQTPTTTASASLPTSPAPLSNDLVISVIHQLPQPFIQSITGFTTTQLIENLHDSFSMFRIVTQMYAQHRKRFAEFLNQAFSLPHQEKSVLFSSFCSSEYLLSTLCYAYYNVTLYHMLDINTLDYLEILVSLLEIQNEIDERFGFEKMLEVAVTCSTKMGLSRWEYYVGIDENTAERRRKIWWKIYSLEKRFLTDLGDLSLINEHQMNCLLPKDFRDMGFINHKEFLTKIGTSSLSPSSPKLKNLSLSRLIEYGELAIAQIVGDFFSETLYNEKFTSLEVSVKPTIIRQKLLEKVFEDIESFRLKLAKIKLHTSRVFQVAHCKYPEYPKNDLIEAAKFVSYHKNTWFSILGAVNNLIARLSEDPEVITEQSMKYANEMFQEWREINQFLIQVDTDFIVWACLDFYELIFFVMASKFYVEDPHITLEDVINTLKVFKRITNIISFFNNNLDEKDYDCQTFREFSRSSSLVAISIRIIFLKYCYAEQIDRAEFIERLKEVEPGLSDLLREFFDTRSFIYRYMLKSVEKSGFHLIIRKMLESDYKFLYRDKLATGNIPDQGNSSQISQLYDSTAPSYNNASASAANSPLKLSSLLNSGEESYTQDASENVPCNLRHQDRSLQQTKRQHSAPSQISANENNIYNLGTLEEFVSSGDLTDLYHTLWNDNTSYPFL
# Experiment: PBM E-score (8-mer binding enrichment) (E-score (-0.5 to 0.5)); higher = stronger / more preferred TF binding
# Conditions: protein concentration: 200 nM; construct: GST-full length
# Procedure: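 Universal 'all 10-mer' protein binding microarrays (Agilent AMADID 015681) probed with GST-tagged S. cerevisiae TFs (full-length or DBD) made by in vitro transcription/translation (PURExpress), about 100-200 nM. Bound TF was detected with fluorescent anti-GST. Each ungapped 8-mer (which stands for itself and its reverse complement) is scored by the PBM enrichment score (E-score), a modified Wilcoxon-Mann-Whitney statistic from -0.5 to +0.5, computed with the Universal PBM Analysis Suite. Scale: above 0.35 generally sequence-specific binding.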
row,Sequence,PBM E-score
1,GCAAGATA,-0.00203
2,AGCCTTTC,-0.167
3,AACGTGAT,-0.0792
4,GCGAGAAA,-0.0403
5,CTGGAATC,0.02
6,GGGACGAA,0.162
7,CTGCGTGC,-0.0812
8,ACCGATGG,-0.0565
9,CGATCCCC,0.0699
10,CGGATACA,0.364
11,AATACGGA,0.351
12,CCCGGGAA,0.443
13,AGATCCCT,-0.142
14,CACTTACG,0.121
15,AGGGAAGA,-0.238
16,ATGCCGGG,0.245
17,GCGGAGTA,0.245
18,CGATAGGC,-0.216
19,GGAGATGA,0.094
20,CTGCTCCC,-0.0396
21,AGAATACT,-0.121
22,ACAGAGCT,-0.292
23,ATCTCCGA,0.324
24,GGTTCCGA,0.476
25,GCGGATAC,0.311

row,Sequence,PBM E-score
1,CCGGCCGC,0.317
2,GTAGCGTA,-0.0161
3,ACTGGAAC,0.0779
4,ATTCGGTC,0.0502
5,CATCTACC,0.0434
6,CGGAATCC,0.461
7,CCACATTC,0.0586
8,GTCATCCA,-0.0723
9,CGGGGACC,0.291
10,TCGCGGAA,0.404
11,TGCCGACA,0.123
12,GATCCATC,0.232
13,CGGAAACA,0.451
14,AACCGGCA,0.158
15,ACCGTTAG,-0.208
16,CTGTTGAC,-0.162
17,AGTCCGCG,0.364
18,CCGGACAG,0.338
19,ATCCGCAT,0.267
20,ATGGGCCG,0.0292
21,AAACCAGG,-0.0534
22,AGTACTGG,-0.222
23,AATGAAAC,0.059
24,GATCGGAC,0.362
25,ATTGTTCC,0.378

row,Sequence,PBM E-score
1,AGATAGGC,-0.16
2,CGGGATTA,0.404
3,ATGGTCCG,0.387
4,TGGCGTAA,-0.263
5,CTAGGACA,-0.0782
6,CAGTGCTC,-0.213
7,TCCGGCAA,0.356
8,CCCGATCG,0.234
9,CATCGGAA,0.422
10,ACTCCGGG,0.369
11,AGAATGCG,0.0628
12,ATATTCCC,0.266
13,TAGTCATA,-0.247
14,GGGGAACC,-0.157
15,TACGGCAA,-0.034
16,CGGGATGA,0.369
17,GTTTCCGA,0.429
18,CCGGGCCA,0.346
19,AGAGTATA,-0.259
20,AAAATGAG,-0.188
21,AGAAGCAC,-0.185
22,CCGCTAGG,0.0934
23,CGAGGTCC,0.299
24,CGGGCGTC,0.193
25,CAAAAAAA,0.211

row,Sequence,PBM E-score
1,ATCGCGGA,0.282
2,CCGCGGTA,0.473
3,CCGGGGGC,0.235
4,TTCGGCAA,-0.0284
5,ATCAACGG,0.247
6,AGCGGGGG,-0.158
7,GGGAAAGA,0.0836
8,CCGGCGGC,0.325
9,GGCCCCCC,-0.0393
10,ATCCGGTG,0.35
11,AATCCTCA,-0.244
12,CCGGATTA,0.385
13,CCGGACGA,0.36
14,GTCGGAAC,0.458
15,ACCCGGGT,0.446
16,CCTAGACG,0.012
17,ACGTGGAG,-0.132
18,ATGTTGCG,0.091
19,CAGACGGG,0.103
20,AACCGCTG,-0.114
21,AGCGGGCA,-0.048
22,AACCCGGG,0.424
23,CACACCGC,0.166
24,ACGTCTAT,-0.168
25,AGGATATC,-0.0388

row,Sequence,PBM E-score
1,CGCCTGCC,-0.0358
2,GAAACGGA,0.395
3,AATCCGAA,0.0894
4,ATGTCTCA,-0.0576
5,AATCCCTG,-0.0189
6,GTGCCTAA,-0.288
7,CCCGCGGC,0.488
8,ACGGATAC,0.368
9,ATTCCTGC,0.221
10,AATTAGCA,0.103
11,CTGGCGGA,0.131
12,ATCTTTCC,0.265
13,AATTCCGA,0.423
14,ACCGCGTA,0.174
15,GATACGAA,0.033
16,ACCCGGCT,0.24
17,CCGGTTCG,0.217
18,AATCCGCA,0.246
19,CTGAATGC,-0.0711
20,GACTAACC,-0.2
21,ACGGTAGT,-0.00668
22,AACTCGAC,0.0587
23,TTCCCCAA,-0.0249
24,CACTTAGA,-0.119
25,CGTTCCTA,-0.0878

row,Sequence,PBM E-score
1,AGAGCATC,-0.0714
2,GGCGGGAC,0.295
3,ATTCCCCG,0.28
4,TAAGGGTA,-0.262
5,CTTCCCGA,0.291
6,GGGCCCCA,0.092
7,GAGCGGTA,0.0552
8,GATTTCCC,0.143
9,GCCGACGC,0.178
10,AAAGTCAT,-0.0971
11,CTTCACCA,-0.153
12,CAGATCCG,0.314
13,CGGAACCA,0.483
14,ATCGGCAT,0.175
15,GGCGGGAA,0.198
16,AGCGGACC,0.175
17,AGTCTGCG,-0.259
18,CAGTCTGC,-0.173
19,AGGAACAG,-0.195
20,CCCCGGGA,0.417
21,CAGGAAGA,0.0315
22,GTACGGAA,0.402
23,TGCCGGCA,0.385
24,CCGGGGAG,0.332
25,GTGCGGGA,0.252

row,Sequence,PBM E-score
1,CGGAAGAA,0.378
2,GCGCCCAC,-0.0118
3,TCGGATAA,0.307
4,TACCGATA,0.0617
5,GCCGGCTA,0.248
6,GATCGCCC,0.00089
7,GTGCGACA,-0.0394
8,CGGGGACG,0.124
9,ACCCGCCA,0.0368
10,TCCCCCGA,0.0813
11,GGGATCAC,-0.0461
12,AGGTTTTG,-0.197
13,AGTTTGAT,0.0669
14,CTAGGTGC,-0.121
15,ACTCTATG,0.0265
16,CTCTTTCC,0.141
17,TATCGCGA,0.258
18,CTTCAAAG,-0.275
19,AGCCCTCA,-0.248
20,ACTCCTGG,-0.134
21,CGCGGACC,0.437
22,CACCGCGA,0.032
